These sequences were tested on RARb:RXRa (NR concentration 270 nM, RXRa partner concentration 90 nM) (assay: PBM binding z-score (relative to random genomic background probes); higher = stronger binding; sequences stand for … in GC…GCGATTGACAGCGTAGAATGAAGG).
Outline: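 Random background probes are the reference for binding z-scores. These scores derive from regression-normalized fluorescence on custom Agilent 4×180K protein-binding microarrays incubated 1 h with ligand-free nuclear receptor dimers. Binding was detected with antibodies against each partner (one per run).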

Sequence | PBM binding z-score
CGATCTAGGTCACCAGGACAGTGAAGAGGTTGGA | 4.03
CGAACTAGATCACCAGGACAGTGAAGAGGTTGGA | -0.0219
CGAACTAGGTCACCTGGACAGTGAAGAGGTTGGA | 4.05
ATATGTAGGTTAGGGTCTTTCAGAAAGTAGGGAA | 0.945
CGAACTAGGTCAAAGGACAGTGGAAGGCGACGTA | 3.93
CGAACTAGGTCACCAGGACAGTGCAGAGGTTGGA | 4.14
CGAACTAGGTCAAAGGACAGTGATAGGCGACGTA | 3.95
ATATGTAGGTTAGTGTCATTCAGAAAGTAGGGAA | 1.4
CGTACTAGGTCACCAGGACAGTGAAGAGGTTGGA | 4.19
ATATGTAGGTTAGGCTCATTCAGAAAGTAGGGAA | 0.339
ATATGCAGGTTAGGGTCATTCAGAAAGTAGGGAA | 3.4
CGAACTAGGTCACCAGGAGAGTGAAGAGGTTGGA | 4.04
CGAACTAGGTCAAATGACAGTGAAAGGCGACGTA | 4.02
CGAACTAGGTCAAAGGACAGTGACAGGCGACGTA | 4.01
ATAAGTAGGTTAGGGTCATTCAGAAAGTAGGGAA | 3.63
CGAACTAGGTCACCAGGACAGTAAAGAGGTTGGA | 4.12
ATATGTAGGTGAGGGTCATTCAGAAAGTAGGGAA | 2.97
CGAACTAGGTCAGCAGGACAGTGAAGAGGTTGGA | 3.61
CGAACTAGGTCAAAGGACAATGAAAGGCGACGTA | 3.85
CGATCTAGGTCAAAGGACAGTGAAAGGCGACGTA | 3.79
ATATGTAGGTTAGAGTCATTCAGAAAGTAGGGAA | 1.02
CGAACTAGGTCACCAGGACAGTGAAGAGGTTGGA | 4.14
